Test results published in PubChem BioAssay AID1347145 (National Center for Advancing Translational Sciences (NCATS), 2019).
Records with an inconclusive call do not appear. A call without a number means that no potency is given here. Active and inactive are the calls of the source. Calls come from the whole dose curve; as a rule, active = well fitted inhibition curve with a large enough effect; inconclusive = small, poorly fitted or top-dose-only effect; inactive = no such curve, though single readings can be large or run the other way.

Molecular target: N-terminal Xaa-Pro-Lys N-methyltransferase 1 (Homo sapiens) (UniProt Q9BV86)
Assay: qHTS Assay for Inhibitors of N-terminal methyltransferase 1 (NTMT1): MTaseGlo Assay Confirmatory Screen, Round 1
Conditions: Recombinant NTMT1, MTase-Glo SAH luminescence; series mostly up to 57.1 µM
Procedure, shortened: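 Luminescence from MTase-Glo conversion of SAH to ATP measured activity after a 30 min RT reaction with 1 µM SPKRIA substrate, 100 µM SAM and 125 nM enzyme. Normalization used no-enzyme and DMSO controls, followed by Hill fitting.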

Chain of N-terminal Xaa-Pro-Lys N-methyltransferase 1 (Homo sapiens) (Q9BV86 whole entry, looked up): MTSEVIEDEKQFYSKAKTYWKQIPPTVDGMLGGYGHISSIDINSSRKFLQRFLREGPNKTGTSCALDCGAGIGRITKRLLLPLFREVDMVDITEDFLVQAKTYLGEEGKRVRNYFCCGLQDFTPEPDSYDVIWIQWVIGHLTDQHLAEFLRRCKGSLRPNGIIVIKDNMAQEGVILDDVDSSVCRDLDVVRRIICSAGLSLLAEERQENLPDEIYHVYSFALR

| SMILES | Potency |
| --- | --- |
| Nc1nc(Cl)nc2c1ncn2[C@@H]1O[C@H](COP(=O)(O)OP(=O)(O)OP(=O)(O)O)C(O)[C@H]1O (stereo partly specified) | inactive |
| COc1cc2nc(N(C)C)nc(NC3CC3)c2cc1OC | inactive |
| COc1cc2nc(N3CCN(C)CC3)nc(NC3CCCC3)c2cc1OC | inactive |
| Nc1nc(Cl)nc2c1ncn2[C@H]1C[C@H](O)[C@@H](CO)O1 | inactive |
| Nc1nc(Nc2ccccc2)nc2c1ncn2[C@@H]1O[C@H](CO)C(O)[C@H]1O (stereo partly specified) | inactive |
| COc1cc2c(NC3CCN(C)CC3)nc(N3CCCN(C)CC3)nc2cc1OCCCCCN(C)C | inactive |
| COc1cc2c(NC3CCN(C(C)C)CC3)nc(N3CCCN(C)CC3)nc2cc1OCCOCCN(C)C | inactive |
| Nc1nc(Cl)nc2c1ncn2[C@@H]1O[C@H](COP(=O)(O)OP(=O)(O)OP(=O)(O)O)[C@@H](O)[C@H]1O | inactive |
| COC(=O)c1ccc2c(c1)nc(NC(=O)c1ccccc1)n2CCCc1ccccc1 | inactive |
| Nc1ncnc2c1nc(Cl)n2[C@@H]1O[C@H](CO)[C@@H](O)[C@@H]1O | inactive |
| OCC1OC(n2cnc3c(=S)nc[nH]c32)C(O)C1O (stereo unspecified) | inactive |
| NCCNC(=O)Cc1ccc(NC(=O)Cc2ccc(Nc3ncnc4c3ncn4[C@@H]3O[C@H](CO)[C@@H](O)[C@H]3O)cc2)cc1 | inactive |
| COc1cc2nc(NCCN(C)C)nc(NC3CC3)c2cc1OC | inactive |
| COCCCCOc1cc2nc(N3CCCN(C)CC3)nc(NC3CCN(C)CC3)c2cc1OC | inactive |
| CNc1nc(N2CCN(C)CC2)nc2cc(OC)c(OC)cc12 | inactive |
| COc1cc2nc(N3CC[C@@H](N(C)C)C3)nc(NC3CC3)c2cc1OC | inactive |
| CSc1nc(N)c2ncn([C@@H]3O[C@H](COP(=O)(O)OP(=O)(O)O)C(O)[C@H]3O)c2n1 (stereo partly specified) | inactive |
| C=C1OC(CO)(n2cnc3c(N)ncnc32)C(O)C1O (stereo unspecified) | inactive |

| SMILES | Potency |
| --- | --- |
| Nc1ncnc2c1ncn2[C@@H]1O[C@H](C(=O)N2CCN(CC(=O)Nc3cccc4c3CNC4=O)CC2)[C@@H](O)[C@H]1O | inactive |
| COc1cc2nc(N3CCCN(C)CC3)nc(NC(C)C)c2cc1OC | inactive |
| Nc1ncnc2c1ncn2C1OC(COP(=O)(O)O)C(O)C1O (stereo unspecified) | inactive |
| CCCCC#Cc1nc(NC)c2ncn([C@@H]3O[C@H](CO)[C@@H](O)C3O)c2n1 (stereo partly specified) | inactive |
| COc1cc2c(NC3CCN(C)CC3)nc(N3CCCCC3)nc2cc1OCCOCCN(C)C | inactive |
| CCNc1nc(N2CCCN(C)CC2)nc2cc(OC)c(OC)cc12 | inactive |
| COC1C(CO)OC(n2cnc3c(=O)[nH]cnc32)C1O (stereo unspecified) | inactive |
| COc1cc2nc(N3CCCN(C)CC3)nc(NC3CCN(C)C3)c2cc1OC (stereo unspecified) | inactive |
| Nc1ncnc2c1ncn2[C@H]1O[C@@H](CSCC[C@@H](N)C(=O)O)[C@H](O)[C@@H]1O | inactive |
| COc1cc2nc(N3CCOCC3)nc(NC3CC3)c2cc1OC | inactive |
| COc1cc2c(NC3CCN(C)CC3)nc(N3CCCN(C)CC3)nc2cc1OCCCN(C)C | inactive |
| COc1cc2nc(N3CCCN(C)CC3)nc(NC3CCOCC3)c2cc1OC | inactive |
| Nc1ncnc2c1[nH]c(=S)n2C1OC(CO)C(O)C1O (stereo unspecified) | inactive |
| COc1cc2c(NC3CCN(C4CCCCC4)CC3)nc(N3CCCCCC3)nc2cc1OCCCN1CCCCC1 | inactive |
| Nc1ncnc2c1ncn2[C@@H]1O[C@H](CO)C(O)[C@H]1O (stereo partly specified) | inactive |
| C=CCNc1nc(NC2CCN(C)CC2)c2cc(OC)c(OC)cc2n1 | inactive |
| COc1cc2nc(N3CCCN(C)CC3)nc(N3CCN(C)CC3)c2cc1OC | inactive |
| COc1cc2nc(N3CCCN(C)CC3)nc(N(C)C)c2cc1OC | inactive |
